These results are taken from PubChem BioAssay (NCI).

Values joined by “and” are separate entries in the source; they are usually repeats but may differ in a detail not shown here. Equal entries are not always repeated. Compounds without any hit were thinned out: in the full panel of roughly 83,000, 20% have a hit.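 Values shown are percent growth following 48 h exposure of cells in 96-well plates to a single concentration of compound; below 10 was considered active.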 Active and inactive are the calls of the source.

Test systems include NCI-H226 lung; NCI-H322M lung; HOP-62 NSCLC; NCI-H460 lung; HOP-92 NSCLC; NCI-H522 lung; A549/ATCC NSCLC; 786-0 renal; COLO 205 colon; DU-145 prostate; MALME-3M melanoma; MDA-MB-231 breast; RXF 393 renal; SF-268 CNS; SF-295 CNS; SF-539 CNS; UACC-257 melanoma; M14 melanoma; K-562 leukemia.
Common to all, as to experiment: NCI-60 one-dose screen, 48 h (100 = growth as untreated, 0 = no growth, -100 = all killed)
Common to all, as to settings: 10 µM unless noted

Regarding `OCc1ccccn1`, the growth in the assay on NCI-H226 lung is 102% (inactive); in the assay with NCI-H322M lung it was 105% (inactive); with HOP-62 NSCLC it was 115% (inactive); in the assay with NCI-H460 lung, 105% (inactive); in the assay on HOP-92 NSCLC, 108% (inactive); in the assay on NCI-H522 lung it was 94.9% (inactive). Besides, the growth in the assay with A549/ATCC NSCLC was 102% (inactive); with 786-0 renal, 104% (inactive); in the assay with COLO 205 colon, 127% (inactive); with DU-145 prostate, 100% (inactive); with MALME-3M melanoma it was 115% (inactive); in the assay with MDA-MB-231 breast it was 114% (inactive). Moreover, the growth is 111% (inactive) in the assay on RXF 393 renal; 107% (inactive) with SF-268 CNS; 94.7% (inactive) in the assay on SF-295 CNS; 104% (inactive) in the assay on SF-539 CNS; 104% (inactive) in the assay with UACC-257 melanoma; 108% (inactive) in the assay with M14 melanoma.
As to `CCC(=O)C(CC)c1cccc(OC)c1` (centres undefined), the growth in the assay with NCI-H226 lung was 102% (inactive); in the assay with NCI-H322M lung, 101% (inactive); in the assay on HOP-62 NSCLC it was 122% (inactive); in the assay with NCI-H460 lung it was 107% (inactive); in the assay on HOP-92 NSCLC, 97.3% (inactive); in the assay with NCI-H522 lung, 102% (inactive). For the same compound, the growth is 106% (inactive) in the assay with A549/ATCC NSCLC; 103% (inactive) in the assay on 786-0 renal; 117% (inactive) with COLO 205 colon; 114% (inactive) in the assay with DU-145 prostate; 101% (inactive) in the assay with MALME-3M melanoma; 111% (inactive) in the assay on MDA-MB-231 breast. Besides, the growth in the assay with RXF 393 renal is 107% (inactive); with SF-268 CNS, 120% (inactive); in the assay on SF-295 CNS it was 100% (inactive); in the assay on SF-539 CNS, 115% (inactive); with UACC-257 melanoma, 100% (inactive); in the assay on M14 melanoma, 101% (inactive).
`CCN1CCN(CCNc2nccc(-c3c(-c4cccc(O)c4)nc4sccn34)n2)S1(=O)=O`: the growth in the assay with NCI-H226 lung was 98.9% (inactive) and 99.1% (inactive); with NCI-H322M lung it was 66% (inactive) and 68.3% (inactive); in the assay with NCI-H460 lung, 52.7% (inactive) and 47.9% (inactive); in the assay with HOP-92 NSCLC it was 32.2% (inactive); with NCI-H522 lung, 67% (inactive) and 63.1% (inactive); with A549/ATCC NSCLC, 86% (inactive) and 70.1% (inactive). Also, the growth in the assay on 786-0 renal is 94.2% (inactive) and 64.3% (inactive); in the assay on COLO 205 colon, 24.5% (inactive) and 28.1% (inactive); with DU-145 prostate, 67.1% (inactive) and 55.1% (inactive); with K-562 leukemia it was 69.6% (inactive) and 62.7% (inactive); with MALME-3M melanoma it was -11.1% (active) and -23.5% (active); in the assay on MDA-MB-231 breast, 64.7% (inactive) and 68.3% (inactive). Besides, the growth in the assay with RXF 393 renal is 42.8% (inactive) and 61.8% (inactive); in the assay with SF-268 CNS it was 86.2% (inactive); in the assay on SF-295 CNS, 93.3% (inactive) and 98.9% (inactive); in the assay on SF-539 CNS it was 89.7% (inactive) and 87.3% (inactive); with UACC-257 melanoma, 1.33% (active) and -7.98% (active); with M14 melanoma it was 5.92% (active) and 8.15% (active).
For the compound `Nc1n[nH]c(=S)n1-c1ccc(Cl)cc1`, the growth in the assay with NCI-H226 lung was 93.9% (inactive); with NCI-H322M lung it was 98.7% (inactive); in the assay on HOP-62 NSCLC, 94.5% (inactive); in the assay on NCI-H460 lung, 99.6% (inactive); in the assay with HOP-92 NSCLC it was 85.9% (inactive); in the assay on NCI-H522 lung, 97.2% (inactive). The growth was 93.7% (inactive) in the assay on 786-0 renal; 117% (inactive) in the assay with COLO 205 colon; 108% (inactive) with DU-145 prostate; 102% (inactive) with K-562 leukemia; 102% (inactive) with MALME-3M melanoma; 112% (inactive) with MDA-MB-231 breast. The growth is 96.7% (inactive) in the assay with RXF 393 renal; 100% (inactive) with SF-268 CNS; 148% (inactive) in the assay with SF-295 CNS; 93% (inactive) in the assay on SF-539 CNS; 93.5% (inactive) in the assay with UACC-257 melanoma; 101% (inactive) with M14 melanoma.
On to `CC(C)(C)c1ccc(O)c(CNC2CCCCC2)c1`, for which the growth in the assay on NCI-H226 lung is 96.5% (inactive) and 81.2% (inactive); in the assay with NCI-H322M lung, 97.6% (inactive) and 100% (inactive); in the assay with NCI-H460 lung it was 103% (inactive) and 93.6% (inactive); in the assay with HOP-92 NSCLC, 72.4% (inactive) and 84.3% (inactive); with NCI-H522 lung, 102% (inactive) and 84.8% (inactive); in the assay on A549/ATCC NSCLC, 99.2% (inactive) and 84.7% (inactive). In addition, the growth with 786-0 renal is 96.1% (inactive) and 80.4% (inactive); in the assay with COLO 205 colon, 9.74% (active) and 107% (inactive); in the assay on DU-145 prostate, 130% (inactive) and 108% (inactive); in the assay with K-562 leukemia it was 48.7% (inactive) and 75.4% (inactive); with MALME-3M melanoma it was 115% (inactive) and 97.9% (inactive); in the assay on MDA-MB-231 breast, 101% (inactive) and 97.2% (inactive). Also, the growth in the assay on RXF 393 renal is 96.5% (inactive) and 59.5% (inactive); in the assay on SF-268 CNS it was 114% (inactive) and 96.8% (inactive); in the assay with SF-295 CNS, 104% (inactive); with SF-539 CNS it was 114% (inactive) and 95.6% (inactive); with UACC-257 melanoma, 108% (inactive) and 95.2% (inactive); in the assay on M14 melanoma, 87.1% (inactive) and 101% (inactive).
As for `COC(=O)[C@H]1CCCN1C(=O)C1CCCN1C(=O)[C@@H](Cc1ccccc1)NC(=S)Nc1cc(C(F)(F)F)cc(C(F)(F)F)c1` (some centres undefined), the growth was 105% (inactive) and 87.6% (inactive) in the assay on NCI-H226 lung; 142% (inactive) and 88.4% (inactive) in the assay on NCI-H322M lung; 105% (inactive) and 97.9% (inactive) with HOP-62 NSCLC; 102% (inactive) and 94.5% (inactive) with NCI-H460 lung; 111% (inactive) and 84.9% (inactive) in the assay on HOP-92 NSCLC; 98.6% (inactive) and 78.1% (inactive) in the assay with NCI-H522 lung. Further, the growth was 97.2% (inactive) and 71.4% (inactive) in the assay with A549/ATCC NSCLC; 105% (inactive) and 99.2% (inactive) with 786-0 renal; 121% (inactive) and 91.4% (inactive) with COLO 205 colon; 117% (inactive) and 91.4% (inactive) in the assay on DU-145 prostate; 103% (inactive) and 65.2% (inactive) in the assay on K-562 leukemia; 109% (inactive) and 98.8% (inactive) with MALME-3M melanoma. Also, the growth in the assay on MDA-MB-231 breast was 95.9% (inactive) and 75.4% (inactive); in the assay with RXF 393 renal, 108% (inactive) and 84.8% (inactive); in the assay on SF-268 CNS it was 105% (inactive) and 86.9% (inactive); with SF-295 CNS, 89.4% (inactive); with SF-539 CNS, 102% (inactive) and 96.1% (inactive); in the assay on UACC-257 melanoma, 108% (inactive) and 95.4% (inactive). In addition, the growth in the assay on M14 melanoma is 113% (inactive) and 105% (inactive).
